# Bfl-1 A1 inh: inhibitors of the anti-apoptotic protein A1, read as caspase activation. MEF A1-2A-BIM cells, Caspase-Glo 3/7 luminescence, 3 h; percent of clofoctol response, vehicle zero. caspase activation, % (no concentration beside the values). actives 0.066% (n = 330,000). AID 2462;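 active = over half of replicate activation scores above 10%, or exactly half above 10 with the replicate mean above 10; inconclusive = replicate mean below 10 yet half the replicates above 10; inactive = over half of replicates below 10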
# Beta apoptosis: blocks beta cell apoptosis; AID 435005; protection from apoptosis, % (concentration not given with the values); actives 0.8% (n = 300,000); INS-1E cytokine-induced death, ATP luminescence, 48 h; percent of positive-control rescue, neutral wells zero;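 active = Every replicate reaches about 75%, or at least half do and their mean reaches it too, limit read from the data; inconclusive = At least half of replicates reach the limit but their mean does not; inactive = Under half of replicates reach the limit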;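 note: higher means more ATP so stronger rescue from cytokine killing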
# Mdm2 MdmX PPI: human Mdm2/MdmX binding inhibition | actives 3% (n = 330,000) | SaOS-2 split-luciferase Mdm2/MdmX complementation, luminescence | O15151+Q00987 | inhibition, % at 8 µM;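 active = inhibition of at least 50% at 8 µM in the primary screen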
# Target sequence (O15151 whole entry, looked up): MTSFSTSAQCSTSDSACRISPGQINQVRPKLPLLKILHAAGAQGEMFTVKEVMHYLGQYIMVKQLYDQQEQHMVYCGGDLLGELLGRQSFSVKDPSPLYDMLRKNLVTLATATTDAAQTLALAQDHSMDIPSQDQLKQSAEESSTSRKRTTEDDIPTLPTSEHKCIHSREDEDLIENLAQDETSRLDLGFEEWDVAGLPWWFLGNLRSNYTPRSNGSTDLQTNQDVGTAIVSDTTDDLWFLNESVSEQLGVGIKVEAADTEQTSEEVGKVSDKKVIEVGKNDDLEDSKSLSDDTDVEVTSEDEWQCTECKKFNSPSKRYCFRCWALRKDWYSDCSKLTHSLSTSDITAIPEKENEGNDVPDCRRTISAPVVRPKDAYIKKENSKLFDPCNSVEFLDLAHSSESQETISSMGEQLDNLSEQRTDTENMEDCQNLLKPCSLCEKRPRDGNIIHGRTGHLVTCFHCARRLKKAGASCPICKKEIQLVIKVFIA
# Target sequence (Q00987 whole entry, looked up): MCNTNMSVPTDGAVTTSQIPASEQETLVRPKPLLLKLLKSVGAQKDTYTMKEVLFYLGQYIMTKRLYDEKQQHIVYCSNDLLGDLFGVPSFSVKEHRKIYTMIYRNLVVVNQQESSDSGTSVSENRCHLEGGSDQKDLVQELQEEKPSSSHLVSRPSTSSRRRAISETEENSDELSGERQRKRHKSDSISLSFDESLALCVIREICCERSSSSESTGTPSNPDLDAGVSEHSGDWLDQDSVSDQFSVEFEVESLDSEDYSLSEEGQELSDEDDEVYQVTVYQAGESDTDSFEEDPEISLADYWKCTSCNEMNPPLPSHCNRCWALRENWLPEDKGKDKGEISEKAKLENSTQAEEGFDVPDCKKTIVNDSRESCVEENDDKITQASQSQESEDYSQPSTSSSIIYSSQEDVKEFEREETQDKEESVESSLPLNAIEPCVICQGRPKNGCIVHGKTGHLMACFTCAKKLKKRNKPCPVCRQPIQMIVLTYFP
# CSC inhib: blocks cancer stem cells; actives 1.1% (n = 300,000); AID 2717; inhibition, % at 7.5 µM; cancer stem cell-like cells viability, luminescence; in the data active = inhibition above about 75%; inconclusive = no clear call, values can overlap the other calls; tested in HMLE shEcad cells
# aSyn UTR inh: 5' untranslated region of α-synuclein, MLPCN primary screen; alpha-synuclein 5'UTR reporter, inhibitor activity; inhibition, % (tested at 7.5 µM); actives 0.82% (n = 300,000); AID 1813; in the data active = inhibition above about 60%; inconclusive = no clear call, values can overlap the other calls;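 note: H4 neuroglioblastoma cells stably carrying SNCA 5'UTR luciferase fusion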
# Mdm2-MdmX conf: human Mdm2/MdmX binding inhibition, confirmed | shares compounds with Mdm2 MdmX PPI | luminescent assay | inhibition, % at 8 µM | actives 55% (n = 10,000); in the data active = inhibition above about 40%
# FLuc counter: counter-screen for Mdm2/MdmX inhibitors: full-length luciferase. shares compounds with Mdm2 MdmX PPI. SaOS-2 full-length luciferase counterscreen, luminescence. inhibition, % at 8 µM. actives 77% (n = 6,200). AID 504607;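 active = mean inhibition at 8 µM reaching about 37%, which flags the compound as non-specific, limit read from the data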;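 note: p53-null SaOS-2 cells with luciferase driven by a doxycycline-inducible promoter; compound on cells about two nights before reading with doxycycline added after day one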
# Hits are given with their value; - = inactive; ? = inconclusive; . = no result given. The list is not random: actives were taken first. Their share in the collection is about 4.1%.
SMILES,Bfl-1 A1 inh,Beta apoptosis,Mdm2 MdmX PPI,CSC inhib,aSyn UTR inh,Mdm2-MdmX conf,FLuc counter
O=C(CN(Cc1ccc(Br)cc1)S(=O)(=O)c1ccccc1)NCc1cccnc1,-,-,-,-,-,.,.
COc1cccc(/C=N/n2c(N)c(S(=O)(=O)c3cccs3)c3nc4ccccc4nc32)c1OC,-,-,83,-,-,-,.
Cn1cc(/C=C/c2cc[n+](C)cc2)c2cc(F)ccc21,-,-,.,-,-,.,.
CCC(=O)NC1=C(Cl)C(=O)C(NC(=O)CC)=C(Cl)C1=O,.,.,57.9,.,.,43.5,-
O=C(Nc1ccc(Cl)cc1)/C(=C/c1cccc(O)c1)c1nc2ccccc2s1,-,105,100,-,-,100,51
Cc1conc1NC(c1cccs1)c1ccc2cccnc2c1O (centres undefined),-,106.5,62.6,100.8,66.3,49.9,-
Cc1ccc(COC(=O)c2cc([N+](=O)[O-])ccc2N2CCOCC2)cc1,-,-,71,-,68,75,87
O=C(CCCN1C(=O)NC2(CCCC2)C1=O)Nc1cccc(S(=O)(=O)N2CCOCC2)c1,.,.,-,.,.,.,.
O=C(C1CCC(C(=O)N2CCc3ccccc32)CC1)N1CCc2ccccc21 (centres undefined),-,.,-,-,-,.,.
O=C(CSc1nncn1-c1ccccc1)Nc1cc(F)ccc1F,-,-,-,.,-,.,.
Cc1ccc2nc(NC(=O)CN(C)S(=O)(=O)c3cccc4nsnc34)sc2c1,-,-,54.8,-,-,69.3,58.0
O=C(CN1CCC(C(O)(c2ccccc2)c2ccccc2)CC1)Nc1cc(Cl)ccc1Cl,-,-,54,-,-,45,86
O=[N+]([O-])c1ccc(N=Nc2ccc(O)cc2O)cc1,-,-,98,83,-,56,-
CC(NC(=O)C(NS(=O)(=O)c1cccs1)C(C)C)c1ccc(S(N)(=O)=O)cc1 (centres undefined),-,-,-,-,.,.,.
COc1ccccc1NS(=O)(=O)c1cccc(NC(=O)Nc2cccc(Cl)c2)c1,-,-,54.6,-,-,48.7,45.7
O=[N+]([O-])c1nn(-c2ccc3c(c2)OCCO3)n(O)c1=Nc1ccccc1,-,-,91.1,-,79.9,95.4,53.4
O=C(NCCc1ccc(Cl)cc1)c1cccc(NC2=NC3CS(=O)(=O)CC3S2)c1 (centres undefined),-,-,-,-,-,.,.
CCCn1c(=O)c(C(=O)NCC2CCCO2)c(O)c2ccccc21 (centres undefined),-,-,67,-,-,-,.
Cc1cccc(NC(=O)CSCC(=O)Nc2ccccc2C(=O)NC2CC2)c1,-,-,-,-,-,.,.
O=C(NCc1nc2ccccc2[nH]1)C1=C[C@H](C2CCCCC2)C[C@H](OCCCCO)O1,-,-,-,-,-,.,.
COc1ccc(Cl)cc1C(=O)NC(=S)Nc1cc(-c2nc3ccccc3[nH]2)ccc1C,-,-,76,-,-,-,.
Cc1cc(C)nc(NC(=O)c2c(F)c(F)c(F)c(C(=O)Nc3cc(C)cc(C)n3)c2F)c1,-,-,83.0,-,-,65.0,-
COc1ccc([C@H]2CC(=O)C=C(c3cccc(NC(C)=O)c3)C2)cc1,-,-,-,-,.,.,.
CN(C)C(=O)CCc1ccc2c3c([nH]c2c1)[C@]1(C)[C@@H](C(=O)N2CCOCC2)C[C@H](CC(=O)NCC24CC5CC(CC(C5)C2)C4)C(=O)N1CC3,.,.,-,.,.,.,.
CCCCCN=C(N)N/N=C/c1c[nH]c2ccc(OC)cc12,-,-,99,119,108,98,-
SMILES,Bfl-1 A1 inh,Beta apoptosis,Mdm2 MdmX PPI,CSC inhib,aSyn UTR inh,Mdm2-MdmX conf,FLuc counter
CC(C)c1ccc(CN(C)CC(O)c2ccccc2)cc1 (centres undefined),-,-,-,-,-,.,.
COc1cccc(CCN2CCC(CNS(=O)(=O)c3cc(-c4cc(C)no4)ccc3OC)CC2)c1,-,-,50,-,-,50,72
O=C(OCc1ccc([N+](=O)[O-])cc1)c1cc([N+](=O)[O-])ccc1N1CCOCC1,-,-,-,-,-,.,.
Cc1nc2ccc(N)cc2s1,-,.,-,-,-,.,.
CC(C)(C)c1ccc(OCC(=O)N/N=C/c2cc(Br)ccc2OC(=O)c2ccco2)cc1,-,-,81.7,100.6,82.9,79.0,-
O=c1cc(Nc2ccc3c(c2)OCCO3)[nH]c(=O)n1C1CCCCC1,-,-,55,-,-,53,58
C/C(=N\NC(N)=S)c1ccccc1,-,-,-,-,-,.,.
Cc1ccc(-c2nc3ccccc3s2)cc1NC(=S)NC(=O)c1cccc2ccccc12,-,-,99,-,-,-,.
COc1ccc(-c2nc3ccc(N4CCCC4)cc3c(=O)[nH]2)cc1OC,-,-,51.6,-,-,57.5,56.1
Cc1cccc2sc(N(CCCN(C)C)C(=O)CCc3ccccc3)nc12,-,-,60,-,62,-,.
NS(=O)(=O)c1ccc(CNC(=S)NCc2ccc(F)cc2)cc1,-,-,-,-,-,.,.
CCOc1ccc(Nc2cc3n(c(=O)n2)CCc2cc(OC)c(OC)cc2-3)cc1,-,-,51,-,-,-,.
CCn1ncc(CN2CCC(C(=O)Nc3cccc(-c4cccc(F)c4)c3)CC2)c1C,.,.,-,.,-,.,.
CCOc1ccc(NC(=O)COC(=O)C2C3CC4OC(=O)C2C4C3)cc1 (centres undefined),-,-,-,-,-,.,.
N#C/C(=N\Nc1ccc(Cl)cc1)C(N)=S,-,-,64,-,-,64,44
O=C(NNC(=O)c1c(O)c2ccccc2[nH]c1=O)c1ccccc1,-,-,-,-,-,.,.
O=C1NCN(c2ccccc2)C12CCN(CCCC(c1ccc(F)cc1)c1ccc(F)cc1)CC2,-,-,99,78,-,52,73
O=C(O)c1ccc(Nc2cc(Cl)c3nonc3c2[N+](=O)[O-])cc1,-,-,-,-,-,.,.
CCc1ccc(CNC(=O)c2ccc3nc(C4CCCCC4)oc3c2)nc1,-,.,-,-,-,.,.
O=C(Nc1ccc(S(=O)(=O)N2CCCCCC2)cc1)c1[nH]ncc1[N+](=O)[O-],-,-,51.6,-,86.1,-,.

# Screens as filed in PubChem.
